# Potency and affinity values are given separately. Inconclusive results are not listed. Where a call stands in place of a potency, no number is given. Activity calls are given as the source filed them. The rule behind the calls is not given here.
# Experiment: cytotoxicity in NIH-3T3 fibroblasts, dose response, cytotoxicity control for antifungal drug resistance project, cell-based, Alamar Blue, fluconazole, dry powder (AID 488809)
# Conditions: NIH-3T3 fibroblasts + fluconazole, Alamar Blue viability, 48 h; series mostly up to 26 µM
row,SMILES,outcome
1,O=C(Cn1c2ccccc2c2nc3n(c(=O)c21)CCS3)NCCc1ccc(Cl)cc1,inactive
2,Cc1ccc(C(=O)N2CCN(c3ccnc4cc(Cl)ccc34)CC2)cc1,inactive
3,CCCCNC(=O)N1CCN(c2ccnc3cc(Cl)ccc23)CC1,inactive
4,O=C(Cn1c2ccccc2c2nc3n(c(=O)c21)CCCS3)c1ccc(F)cc1,inactive
5,O=C(Cn1c2ccccc2c2nc3n(c(=O)c21)CCS3)N1CCCC1,inactive

# From PubChem BioAssay AID488809 (Broad Institute, 2010)
